Shiga toxin inh = A qHTS for Small Molecule Inhibitors of Shiga Toxin | Vero cells, Shiga toxin protein synthesis inhibition reporter | inhibition, % at 38.7 µM | actives 9.2% (n = 290,000); in the data active means inhibition mostly above about 28%, no sharp cut-off; inactive means mostly below about 43%
Pf growth 96h = Primary qHTS for delayed death inhibitors of the malarial parasite plastid, 96 hour incubation; Potency, µM (series often up to 28.7 µM), hits mostly inhibitors; actives 6.9% (n = 320,000); AID 504834, 2011; P. falciparum luciferase reporter growth, 96 h
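Two parasite generations (96 h, 37 C, 5% CO2) of compound exposure in infected erythrocytes (0.05% parasitemia, 2% hematocrit). Luciferase-reporter P. falciparum; decreased luminescence indicates inhibited growth, aimed at apicoplast-acting delayed death.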
LmPK inhibitor = qHTS Assay for Inhibitors of Leishmania Mexicana Pyruvate Kinase (LmPK); Q27686; purified LmPK, Kinase-Glo ATP luminescence, 1 h; Potency, µM (top dose mostly 57.5 µM), usual class: inhibitors; actives 0.37% (n = 290,000)
Target sequence (Q27686 whole entry, looked up): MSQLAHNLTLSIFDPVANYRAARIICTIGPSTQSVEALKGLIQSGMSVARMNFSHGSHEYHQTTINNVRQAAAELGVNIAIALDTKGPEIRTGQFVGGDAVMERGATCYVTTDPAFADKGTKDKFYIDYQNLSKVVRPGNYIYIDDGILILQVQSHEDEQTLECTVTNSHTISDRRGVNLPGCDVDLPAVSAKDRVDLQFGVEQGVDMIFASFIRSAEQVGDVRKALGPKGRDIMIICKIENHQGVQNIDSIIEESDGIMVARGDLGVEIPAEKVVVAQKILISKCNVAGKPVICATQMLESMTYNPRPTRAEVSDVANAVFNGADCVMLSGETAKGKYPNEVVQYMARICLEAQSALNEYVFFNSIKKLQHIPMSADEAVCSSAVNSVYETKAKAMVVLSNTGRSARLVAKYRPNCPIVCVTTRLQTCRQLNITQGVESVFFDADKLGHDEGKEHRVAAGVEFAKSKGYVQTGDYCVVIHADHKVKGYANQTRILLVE
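Screened at intermediate enzyme activity to detect both inhibitors and activators: LmPK at 0.1 nM, with a 0.5 nM enzyme column as activation reference. PEP 0.5 mM, ADP 0.1 mM; ATP detected by luminescence after 1 h.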
CHX counter = Cycloheximide Counterscreen for Small Molecule Inhibitors of Shiga Toxin; cell reporter, cycloheximide protein synthesis inhibition counterscreen; max response, %; actives 12% (n = 300,000); AID 2314, 2010; in the data active means max response mostly above about 13%, no sharp cut-off; inactive means mostly below about 14%; further: read at 38.3 µM for the half of the compounds with a filed dose
Pf growth 48h = Primary qHTS for delayed death inhibitors of the malarial parasite plastid, 48 hour incubation; Potency, µM (titrated, usually from 28.7 µM), usual class: inhibitors; actives 5.9% (n = 310,000); P. falciparum luciferase growth in erythrocytes, 48 h
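Compounds are pin-transferred into medium, infected erythrocytes (2% hematocrit, 0.1% parasitemia final) are added, and plates sit one parasite generation at 37 C in 5% CO2. Detection reagent is then added and luminescence measured.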
Numbers stand for hits; – = inactive; ? = inconclusive; · = not tested or not shown; [ ] = another dose, or the depositor's remark. Compounds with a hit are over-represented: about 22% of the library has one in this group of screens. Unless noted, the call rests on the fitted dose curve; in most records, active means well fitted inhibition curve with a large enough effect; inconclusive means small, poorly fitted or top-dose-only effect, or another doubt; inactive means no such curve, though single readings can be large or run the other way.

SMILES | Shiga toxin inh | Pf growth 96h | LmPK inhibitor | CHX counter | Pf growth 48h
O=C(Nc1ccc(OC(F)F)cc1)Nc1cccc(C(F)(F)F)c1 | – | 5.22µM | – | 11.9 | ·
Cc1ccnc(NC(=S)NC(=O)/C=C/c2ccc(Cl)cc2)c1 | 26 | 4.1µM | – | 26 | –
COc1ccc(-c2nnc(SCc3nc4ccccc4c(=O)[nH]3)o2)cc1 | 62.8 | – | – | 41.1 | –
CCN(C(=O)CSc1nnc(-c2ccccc2)o1)c1c(N)n(Cc2ccccc2)c(=O)[nH]c1=O | – | ? | – | – | –
Cc1ccc(N2CCN(/N=C/c3ccncc3)CC2)cc1 | – | – | – | – | –[5.75 µM]
N/C(Cc1ccc(Cl)cc1)=N\OC(=O)c1ccc2ccccc2c1 | – | 10µM | – | – | ?
COc1ccc(CCNC(=O)C2(C)CCC(=O)N2Cc2ccc(C)cc2)cc1OC (configuration not stated) | – | ? | – | – | –
Cc1cccc(Nc2nc(-c3ccccn3)cs2)n1 | 63 | – | – | 37 | ?
Cc1ccc(-c2ccc(CCC(=O)O)n2NC(=O)c2ccc([N+](=O)[O-])cc2)cc1 | – | – | – | – | –
COc1ccc2oc(=O)c(C(=O)Nc3cccc(C(C)=O)c3)cc2c1 | · | – | – | – | –
Cc1cc(C)n2nc(SCC(=O)N3CCOCC3)nc2n1 | · | – | · | · | –
O=C(CCC1CCCN(C(=O)CCCc2ccccc2)C1)N1CCN(c2ccccn2)CC1 (configuration not stated) | – | ? | – | 21.6 | ?
O=S(=O)(N/N=C/c1ccccc1F)c1ccccc1 | – | – | – | – | –
COc1ccc(C(=O)N(CC2CCCO2)C(C(=O)NC2CCCC2)c2ccc(Cl)cc2)cc1OC (configuration not stated) | – | 6.57µM | – | – | 11.7µM
COc1ccc(-c2[nH]ncc2/C=N/NC(=O)c2ccncc2)c(OC)c1 | – | – | – | – | –
Cc1ccc2nc(NC(=O)/C=C/c3ccc4c(c3)OCO4)sc2c1 | – | – | – | – | –
Cc1cc(NC(=O)Nc2ccc(F)c(Cl)c2)no1 | 29 | · | – | 28 | ?
Cc1ccc(NC(=O)Cn2nc(C(=O)O)c3ccccc3c2=O)cc1S(=O)(=O)N1CCOCC1 | · | – | · | · | –
Cc1ccc(-c2nn3c(C)nnc3c3ccccc23)cc1S(=O)(=O)NCc1ccccc1 | – | 8.28µM | – | – | ?
O=C(CCc1nnc(COc2ccccc2)o1)NCCc1cccs1 | – | 10µM | – | – | –
COc1ccc(S(=O)(=O)N(CC(=O)NCc2ccco2)c2ccccc2)cc1 | – | ? | – | – | ·
CCOC(=O)Cn1cnc2c(sc3nc(C)cc(C)c32)c1=O | – | – | – | 20 | –
O=C(OCc1nc2ccccc2s1)[C@@H]1CCCN1S(=O)(=O)c1ccccc1F | – | · | – | 26 | –
Cc1cnc(NC(=O)CCCNC(=O)c2ccc(Cl)cc2)s1 | · | – | · | · | –
c1ccc(Nc2scc(-c3ccccc3)[n+]2Cc2ccco2)cc1 | 158 | – | – | 52 | –
SMILES | Shiga toxin inh | Pf growth 96h | LmPK inhibitor | CHX counter | Pf growth 48h
CCCc1nnc(NC(=O)C(CC)OC(=O)c2cc(C)nc3ccccc23)s1 (configuration not stated) | – | ? | – | – | –
O=C(NCc1cccs1)C1CC(c2ccccc2O)=NO1 (configuration not stated) | 51 | · | – | 27 | –
COc1ccc(N2CCN(C3CCCN(C(=O)c4cccc(C)n4)C3)CC2)cc1 (configuration not stated) | – | – | – | – | –
CC(C)C(=O)Nc1nnc(CCc2nnc(NC(=O)C(C)C)s2)s1 | – | ? | – | – | –
CC(C)(C)N1C(=O)c2ccc(C(=O)Nc3cc(C(=O)O)cc(C(=O)O)c3)cc2C1=O | · | – | – | – | –
CC(CCc1ccccc1)NC(=O)CSc1nnnn1C (configuration not stated) | – | 4.7µM | – | – | –
CCOC(=O)c1cc2c(=O)n3ccccc3nc2n(CCOC)c1=NC(=O)c1ccncc1 | – | ? | – | – | –
COc1ccc2cc(CN(CC3CCCO3)S(=O)(=O)c3ccccc3Cl)c(=O)[nH]c2c1 (configuration not stated) | – | ? | – | – | ·
O=C(COn1nnc2ccccc21)N1CCN(Cc2ccccc2)CC1 | 96.1 | – | – | 50.0 | –
Fc1ccccc1Nc1n[nH]c(=S)s1 | 69 | – | – | 26 | –
COc1ccc(Cc2[nH]n3c(=O)cc(C(C)C)nc3c2-c2ccccc2)cc1 | – | – | – | – | ?
O=c1[nH]c(-c2ccccc2)nn1-c1ccc(Br)cc1Br | – | – | – | – | –
CN(Cc1nccs1)C(=O)C1CCC(=O)N(CCc2cccc(F)c2)C1 (configuration not stated) | – | – | – | – | –
COc1cc(S(=O)(=O)N2CCOCC2)ccc1NC(=O)CN1c2cccc3cccc(c23)S1(=O)=O | – | ? | – | – | –
CCOC(=O)c1cnc2c(OC)cccc2c1Nc1ccc2c(c1)OCCO2 | 28 | ? | – | 29 | 2.3µM
O=C(CN1CCN(S(=O)(=O)c2ccc(Br)cc2)CC1)Nc1ccc(F)cc1 | – | – | – | – | 4.15µM
Nc1nc(COc2ccc(F)cc2Cl)nc(N2CCCCC2)n1 | – | – | – | – | –
O=C(O)c1ccc(CNC(=O)c2ccc3c(c2)OCCO3)cc1 | – | ? | – | – | –
O=C(CSc1ccc(Cl)cc1)Nc1ccccc1N1CCN(C(=O)c2ccc(Cl)cc2)CC1 | – | ? | – | – | 4.1µM
C/C=C/C=N/Nc1nc(-c2ccc([N+](=O)[O-])cc2)cs1 | 90.2 | – | – | – | –
CC(C)N1CCN(c2ccc(C(=O)c3c(-c4ccc(O)cc4)sc4cc(O)ccc34)cc2)CC1 | – | · | · | – | ·
CCc1ccc(-c2cc(C(=O)N/N=C/c3c[nH]c4ccccc34)[nH]n2)cc1 | 106 | – | – | 35 | –
COC(=O)C1CC1[C@H](NC(=O)c1cccnc1)c1ccccc1 (some centres not stated) | – | · | · | – | ·
O=C(CCc1nnc(COc2ccccc2)o1)NCc1ccc(Cl)s1 | – | 15µM | – | – | –
O=C(COC(=O)c1ccc(C(F)(F)F)cc1)Nc1cccc(S(=O)(=O)N2CCCCC2)c1 | · | ? | · | · | –
SMILES | Shiga toxin inh | Pf growth 96h | LmPK inhibitor | CHX counter | Pf growth 48h
CCCc1nc2ccccc2c(=O)n1-c1ccc(C(=O)OCC)cc1 | – | – | – | – | –
O=C(Nc1ccc(N2CCCCC2)cc1)c1ccc([N+](=O)[O-])o1 | 103.9 | ? | – | 35.0 | –
CCOc1ccc(NC(=O)COc2ccccc2)c([N+](=O)[O-])c1 | 82 | – | – | 28 | –
CCOc1ccccc1Nc1nc(-c2sc(C)nc2C)cs1 | 47.8 | – | – | 18.6 | ?
COC(=O)Cc1c(C)c2ccc(OCC(=O)N(C)C3CCS(=O)(=O)C3)cc2oc1=O (configuration not stated) | – | – | – | – | –
Cc1cccc(CCN=c2c([N+](=O)[O-])nn(-c3ccccc3)n2O)c1 | – | ? | –[11.5 µM] | – | ?
O=c1c2c(-c3ccco3)csc2nc(SCc2cn3cccnc3n2)n1-c1ccccc1 | – | 9.3µM | – | – | 7.4µM

Screening data from PubChem.
